Our source for the binding signal values is PMC7862700, “An all-to-all approach to the identification of sequence-specific readers for epigenetic DNA modifications on cytosine”.

What all share (experiment): DAPPL (digital affinity profiling via proximity ligation, sequencing); 10 mM Tris-HCl pH 7.5, 50 mM NaCl, 1 mM DTT, 4% glycerol, room temperature, 30 min; GST-TFs on glutathione beads, 16-mer random dsDNA library, 0.1% formaldehyde crosslink after washing; high values mean tight binding
One assay concerns the target T1, FEV (Homo sapiens, UniProt Q99581 1-238).
T1 sequence: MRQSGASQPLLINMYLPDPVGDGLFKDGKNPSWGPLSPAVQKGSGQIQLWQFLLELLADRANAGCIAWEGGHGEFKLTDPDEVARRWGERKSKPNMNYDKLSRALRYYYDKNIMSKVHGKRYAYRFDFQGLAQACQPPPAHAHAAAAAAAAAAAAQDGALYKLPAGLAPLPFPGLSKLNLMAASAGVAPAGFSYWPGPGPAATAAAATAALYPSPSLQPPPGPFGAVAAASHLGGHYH
Conditions: protein: recombinant; tags: N-terminal GST; dsDNA, one strand shown. In short, it runs like this: (§1)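 Binding signal is each hexamer's read frequency for a factor divided by its frequency in the tag-only sample. The factors were GST-fused human transcription factors from yeast, captured on glutathione beads, DNA-barcoded and pooled with that sample. Pools were incubated with 200 nmole of a random double-stranded 16-mer DNA library in Tris/NaCl/DTT/glycerol buffer at room temperature for 30 min, then washed, crosslinked with 0.1% formaldehyde, proximity-ligated with BsaI/T4 ligase (1 h, 37 °C), PCR-amplified and sequenced on an Illumina NextSeq500.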

In the next assay the target is ETV5 (Homo sapiens, UniProt P41161 1-510). The conditions noted are these: protein: recombinant; tags: N-terminal GST; dsDNA, one strand shown. In short, it runs like this: as §1
Chain of ETV5 (P41161 whole entry): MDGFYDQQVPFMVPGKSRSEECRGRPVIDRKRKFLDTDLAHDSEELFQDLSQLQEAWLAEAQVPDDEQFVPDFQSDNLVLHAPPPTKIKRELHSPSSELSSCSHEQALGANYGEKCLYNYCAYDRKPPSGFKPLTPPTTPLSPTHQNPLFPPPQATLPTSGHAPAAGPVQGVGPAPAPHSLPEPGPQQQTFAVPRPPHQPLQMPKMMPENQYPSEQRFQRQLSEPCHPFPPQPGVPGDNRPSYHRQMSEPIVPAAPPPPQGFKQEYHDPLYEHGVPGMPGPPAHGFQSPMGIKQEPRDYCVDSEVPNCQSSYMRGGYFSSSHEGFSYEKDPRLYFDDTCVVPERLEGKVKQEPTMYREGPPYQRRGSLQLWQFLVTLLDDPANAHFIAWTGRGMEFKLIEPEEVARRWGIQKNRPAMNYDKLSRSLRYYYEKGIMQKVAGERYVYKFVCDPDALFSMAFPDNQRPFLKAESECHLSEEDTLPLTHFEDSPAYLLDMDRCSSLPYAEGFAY
For a further assay, the target named is HSF1 (Homo sapiens, UniProt Q00613 1-529). The conditions noted are these: protein: recombinant; tags: N-terminal GST; chain copies: 3; dsDNA, one strand shown. In short, it runs like this:
as §1

A further assay has as its target T2, SPIC (Homo sapiens, UniProt Q8N5J4 1-248).
T2 sequence: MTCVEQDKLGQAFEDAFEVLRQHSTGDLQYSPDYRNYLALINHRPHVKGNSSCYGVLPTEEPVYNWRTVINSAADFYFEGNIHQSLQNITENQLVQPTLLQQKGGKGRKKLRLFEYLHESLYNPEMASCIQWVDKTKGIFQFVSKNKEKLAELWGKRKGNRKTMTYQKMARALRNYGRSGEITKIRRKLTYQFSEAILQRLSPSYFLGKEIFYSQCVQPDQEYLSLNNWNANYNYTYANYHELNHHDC
Conditions: protein: recombinant; tags: N-terminal GST; dsDNA, one strand shown. In short, it runs like this:
as §1

A further assay deals with ELF4 (Homo sapiens, UniProt Q99607 1-663). Conditions: protein: recombinant; tags: N-terminal GST; dsDNA, one strand shown. The essentials:
as §1

The target in another assay is T3, ELK4 (Homo sapiens, UniProt P28324-2 1-405).
T3 sequence: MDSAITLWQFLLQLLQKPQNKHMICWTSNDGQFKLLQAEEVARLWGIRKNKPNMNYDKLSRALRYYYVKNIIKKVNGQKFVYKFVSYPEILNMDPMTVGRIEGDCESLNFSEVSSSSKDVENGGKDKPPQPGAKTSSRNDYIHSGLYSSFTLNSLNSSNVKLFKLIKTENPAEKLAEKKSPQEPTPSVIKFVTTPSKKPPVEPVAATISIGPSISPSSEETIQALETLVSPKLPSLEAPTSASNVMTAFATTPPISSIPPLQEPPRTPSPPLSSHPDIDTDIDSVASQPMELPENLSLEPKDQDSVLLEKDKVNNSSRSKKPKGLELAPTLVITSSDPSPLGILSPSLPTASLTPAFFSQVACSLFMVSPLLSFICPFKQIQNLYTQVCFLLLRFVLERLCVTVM
Conditions: protein: recombinant; tags: N-terminal GST; dsDNA, one strand shown. The essentials: as §1

Another assay has as its target T4, ETV2 (Homo sapiens, UniProt O00321 1-342).
T4 sequence: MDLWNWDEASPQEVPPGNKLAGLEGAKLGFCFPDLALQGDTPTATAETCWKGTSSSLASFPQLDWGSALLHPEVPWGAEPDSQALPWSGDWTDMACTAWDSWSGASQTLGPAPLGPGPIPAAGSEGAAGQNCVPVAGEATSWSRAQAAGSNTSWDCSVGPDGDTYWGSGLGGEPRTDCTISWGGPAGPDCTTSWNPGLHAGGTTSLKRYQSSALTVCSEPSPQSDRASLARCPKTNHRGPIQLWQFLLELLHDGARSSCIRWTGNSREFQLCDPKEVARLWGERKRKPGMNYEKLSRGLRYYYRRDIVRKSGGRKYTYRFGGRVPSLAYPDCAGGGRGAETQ
The conditions noted are these: protein: recombinant; tags: N-terminal GST; dsDNA, one strand shown. The essentials:
as §1

The target of a further assay is T5, ELF3 (Homo sapiens, UniProt P78545 1-371).
T5 sequence: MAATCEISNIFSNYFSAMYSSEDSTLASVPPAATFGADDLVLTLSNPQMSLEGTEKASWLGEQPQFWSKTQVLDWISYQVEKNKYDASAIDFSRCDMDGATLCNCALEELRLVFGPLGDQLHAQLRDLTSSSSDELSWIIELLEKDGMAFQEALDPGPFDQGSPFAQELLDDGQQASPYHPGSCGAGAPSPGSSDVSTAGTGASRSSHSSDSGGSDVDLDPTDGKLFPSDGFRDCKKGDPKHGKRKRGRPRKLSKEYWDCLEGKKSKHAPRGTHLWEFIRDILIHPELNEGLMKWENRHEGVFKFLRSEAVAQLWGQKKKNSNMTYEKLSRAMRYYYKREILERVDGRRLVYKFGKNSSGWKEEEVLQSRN
The conditions noted are these: protein: recombinant; tags: N-terminal GST; dsDNA, one strand shown. The essentials: as §1

The target of a further assay is CRX (Homo sapiens, UniProt O43186 1-299). Conditions: protein: recombinant; tags: N-terminal GST; dsDNA, one strand shown. The essentials:
as §1

Another assay has as its target ETV1 (Homo sapiens, UniProt P50549 1-477). Conditions: protein: recombinant; tags: N-terminal GST; dsDNA, one strand shown. The essentials: as §1
Another assay deals with T6, ERF (Homo sapiens, UniProt P50548 1-548).
T6 sequence: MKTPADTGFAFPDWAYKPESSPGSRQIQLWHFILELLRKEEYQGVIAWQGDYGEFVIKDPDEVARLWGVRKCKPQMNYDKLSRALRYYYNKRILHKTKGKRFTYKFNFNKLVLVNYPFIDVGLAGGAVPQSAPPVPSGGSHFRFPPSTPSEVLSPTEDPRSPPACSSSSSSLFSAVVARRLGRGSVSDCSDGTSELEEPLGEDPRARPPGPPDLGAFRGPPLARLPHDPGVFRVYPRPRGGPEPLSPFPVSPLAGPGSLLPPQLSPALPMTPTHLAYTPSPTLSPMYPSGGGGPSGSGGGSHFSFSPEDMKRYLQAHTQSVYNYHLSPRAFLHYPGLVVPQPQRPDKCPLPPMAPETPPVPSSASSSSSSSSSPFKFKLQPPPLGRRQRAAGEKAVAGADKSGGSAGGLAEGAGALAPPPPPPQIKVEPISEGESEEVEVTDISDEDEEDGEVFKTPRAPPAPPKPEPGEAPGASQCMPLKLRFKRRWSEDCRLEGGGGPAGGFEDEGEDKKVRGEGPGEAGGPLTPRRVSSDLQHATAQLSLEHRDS
Conditions: protein: recombinant; tags: N-terminal GST; dsDNA, one strand shown. The essentials: as §1

The target of another assay is T7, ETV3L (Homo sapiens, UniProt Q6ZN32 1-361).
T7 sequence: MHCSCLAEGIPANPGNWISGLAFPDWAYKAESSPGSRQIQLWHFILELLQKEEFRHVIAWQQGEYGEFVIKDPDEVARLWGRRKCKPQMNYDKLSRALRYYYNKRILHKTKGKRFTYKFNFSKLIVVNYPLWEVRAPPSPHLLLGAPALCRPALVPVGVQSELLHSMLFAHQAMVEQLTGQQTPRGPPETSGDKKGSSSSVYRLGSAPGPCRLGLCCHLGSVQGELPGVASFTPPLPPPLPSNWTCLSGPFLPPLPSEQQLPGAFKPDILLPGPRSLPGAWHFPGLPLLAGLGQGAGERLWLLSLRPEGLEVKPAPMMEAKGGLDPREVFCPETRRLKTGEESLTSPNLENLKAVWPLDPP
Conditions: protein: recombinant; tags: N-terminal GST; dsDNA, one strand shown. The essentials: as §1

Another assay deals with T8, ETS2 (Homo sapiens, UniProt P15036 1-469).
T8 sequence: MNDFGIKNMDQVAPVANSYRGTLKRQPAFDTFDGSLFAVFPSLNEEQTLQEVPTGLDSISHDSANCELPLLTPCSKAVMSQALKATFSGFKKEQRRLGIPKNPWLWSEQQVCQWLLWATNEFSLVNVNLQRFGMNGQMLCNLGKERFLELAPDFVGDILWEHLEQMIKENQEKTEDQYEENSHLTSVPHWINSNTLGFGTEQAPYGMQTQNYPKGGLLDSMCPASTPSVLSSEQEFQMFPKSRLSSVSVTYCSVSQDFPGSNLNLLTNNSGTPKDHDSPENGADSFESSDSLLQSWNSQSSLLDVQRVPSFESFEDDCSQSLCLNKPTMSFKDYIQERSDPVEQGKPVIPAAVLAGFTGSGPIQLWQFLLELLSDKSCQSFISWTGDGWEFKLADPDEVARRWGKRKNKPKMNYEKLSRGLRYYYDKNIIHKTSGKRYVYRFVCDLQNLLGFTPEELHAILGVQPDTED
Conditions: protein: recombinant; tags: N-terminal GST; dsDNA, one strand shown. The essentials: as §1

In a further assay the target is T9, SPDEF (Homo sapiens, UniProt O95238 1-335).
T9 sequence: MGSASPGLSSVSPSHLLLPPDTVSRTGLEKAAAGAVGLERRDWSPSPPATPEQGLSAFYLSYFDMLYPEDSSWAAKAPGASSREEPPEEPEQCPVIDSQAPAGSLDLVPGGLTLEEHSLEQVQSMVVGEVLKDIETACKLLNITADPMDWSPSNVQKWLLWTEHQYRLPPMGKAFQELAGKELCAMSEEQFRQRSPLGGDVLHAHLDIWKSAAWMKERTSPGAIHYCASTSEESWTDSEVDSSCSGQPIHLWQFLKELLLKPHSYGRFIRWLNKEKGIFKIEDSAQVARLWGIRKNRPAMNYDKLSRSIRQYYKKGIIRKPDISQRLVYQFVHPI
Conditions: protein: recombinant; tags: N-terminal GST; dsDNA, one strand shown. In short, it runs like this:
as §1

For another assay, the target named is T10, ETV7 (Homo sapiens, UniProt Q9Y603 1-341).
T10 sequence: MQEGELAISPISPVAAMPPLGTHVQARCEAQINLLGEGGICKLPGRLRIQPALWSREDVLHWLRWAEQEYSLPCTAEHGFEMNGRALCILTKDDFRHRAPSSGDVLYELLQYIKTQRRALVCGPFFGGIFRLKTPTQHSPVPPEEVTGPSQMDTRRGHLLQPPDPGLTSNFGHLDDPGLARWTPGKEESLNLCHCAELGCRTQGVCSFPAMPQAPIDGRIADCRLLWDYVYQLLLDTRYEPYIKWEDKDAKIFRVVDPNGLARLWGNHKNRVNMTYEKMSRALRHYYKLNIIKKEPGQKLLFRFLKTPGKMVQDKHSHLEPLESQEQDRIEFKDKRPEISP
The conditions noted are these: protein: recombinant; tags: N-terminal GST; dsDNA, one strand shown. The essentials:
as §1

A further assay addresses T11, ELF5 (Homo sapiens, UniProt Q9UKW6-2 1-255).
T11 sequence: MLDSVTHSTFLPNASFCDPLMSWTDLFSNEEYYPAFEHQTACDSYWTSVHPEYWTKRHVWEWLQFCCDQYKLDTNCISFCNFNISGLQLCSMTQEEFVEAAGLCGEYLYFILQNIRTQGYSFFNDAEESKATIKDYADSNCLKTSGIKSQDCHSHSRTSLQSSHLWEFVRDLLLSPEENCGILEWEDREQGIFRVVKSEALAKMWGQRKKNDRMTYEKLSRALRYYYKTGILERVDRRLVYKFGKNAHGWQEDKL
The conditions noted are these: protein: recombinant; tags: N-terminal GST; dsDNA, one strand shown. The essentials: as §1

The next assay has as its target T12, ETV3 (Homo sapiens, UniProt P41162-2 1-143).
T12 sequence: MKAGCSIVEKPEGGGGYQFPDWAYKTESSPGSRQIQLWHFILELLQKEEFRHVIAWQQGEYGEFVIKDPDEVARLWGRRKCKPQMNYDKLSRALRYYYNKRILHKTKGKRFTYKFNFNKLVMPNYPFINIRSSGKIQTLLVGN
The conditions noted are these: protein: recombinant; tags: N-terminal GST; dsDNA, one strand shown. In short, it runs like this:
as §1

Another assay addresses ETV6 (Homo sapiens, UniProt P41212 1-452). The conditions noted are these: protein: recombinant; tags: N-terminal GST; dsDNA, one strand shown. The essentials:
as §1

Chain of CRX (O43186 whole entry): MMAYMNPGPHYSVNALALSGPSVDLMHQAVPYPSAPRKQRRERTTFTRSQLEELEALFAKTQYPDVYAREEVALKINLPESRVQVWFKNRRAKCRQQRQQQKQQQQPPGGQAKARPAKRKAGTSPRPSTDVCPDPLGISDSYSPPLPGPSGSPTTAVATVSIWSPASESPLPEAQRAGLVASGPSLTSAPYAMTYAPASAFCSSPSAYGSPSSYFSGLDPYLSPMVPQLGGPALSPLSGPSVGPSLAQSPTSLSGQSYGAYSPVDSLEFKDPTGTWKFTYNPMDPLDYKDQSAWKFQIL
Chain of ELF4 (Q99607 whole entry): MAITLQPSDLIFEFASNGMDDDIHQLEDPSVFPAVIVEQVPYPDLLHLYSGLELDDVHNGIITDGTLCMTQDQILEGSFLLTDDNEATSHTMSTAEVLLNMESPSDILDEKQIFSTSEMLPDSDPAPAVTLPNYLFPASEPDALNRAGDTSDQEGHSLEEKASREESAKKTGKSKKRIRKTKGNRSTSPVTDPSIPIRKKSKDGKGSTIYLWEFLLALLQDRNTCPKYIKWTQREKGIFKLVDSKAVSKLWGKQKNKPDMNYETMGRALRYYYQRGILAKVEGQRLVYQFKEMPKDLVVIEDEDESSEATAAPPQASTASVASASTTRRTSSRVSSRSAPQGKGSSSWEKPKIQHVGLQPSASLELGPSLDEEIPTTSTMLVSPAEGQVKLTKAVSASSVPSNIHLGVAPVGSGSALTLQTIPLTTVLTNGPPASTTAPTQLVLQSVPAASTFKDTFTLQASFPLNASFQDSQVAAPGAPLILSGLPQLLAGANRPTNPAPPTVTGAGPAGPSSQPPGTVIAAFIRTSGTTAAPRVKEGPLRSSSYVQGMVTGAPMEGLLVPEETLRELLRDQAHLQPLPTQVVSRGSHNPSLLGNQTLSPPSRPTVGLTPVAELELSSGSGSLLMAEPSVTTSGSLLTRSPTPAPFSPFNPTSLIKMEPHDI
Chain of ETV1 (P50549 whole entry): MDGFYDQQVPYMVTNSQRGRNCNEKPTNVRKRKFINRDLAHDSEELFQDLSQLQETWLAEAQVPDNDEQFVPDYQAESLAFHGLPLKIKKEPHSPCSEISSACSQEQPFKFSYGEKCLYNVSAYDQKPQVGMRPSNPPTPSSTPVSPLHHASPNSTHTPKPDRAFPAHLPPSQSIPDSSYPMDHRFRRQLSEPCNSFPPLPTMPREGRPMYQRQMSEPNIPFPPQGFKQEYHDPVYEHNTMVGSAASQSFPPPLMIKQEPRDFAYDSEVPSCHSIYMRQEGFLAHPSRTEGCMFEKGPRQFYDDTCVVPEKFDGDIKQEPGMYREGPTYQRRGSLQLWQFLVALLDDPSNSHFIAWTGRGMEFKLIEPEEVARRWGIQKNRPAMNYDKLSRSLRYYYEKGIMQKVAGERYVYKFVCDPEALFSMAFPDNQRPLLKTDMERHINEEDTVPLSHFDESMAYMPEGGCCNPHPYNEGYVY
Chain of HSF1 (Q00613 whole entry): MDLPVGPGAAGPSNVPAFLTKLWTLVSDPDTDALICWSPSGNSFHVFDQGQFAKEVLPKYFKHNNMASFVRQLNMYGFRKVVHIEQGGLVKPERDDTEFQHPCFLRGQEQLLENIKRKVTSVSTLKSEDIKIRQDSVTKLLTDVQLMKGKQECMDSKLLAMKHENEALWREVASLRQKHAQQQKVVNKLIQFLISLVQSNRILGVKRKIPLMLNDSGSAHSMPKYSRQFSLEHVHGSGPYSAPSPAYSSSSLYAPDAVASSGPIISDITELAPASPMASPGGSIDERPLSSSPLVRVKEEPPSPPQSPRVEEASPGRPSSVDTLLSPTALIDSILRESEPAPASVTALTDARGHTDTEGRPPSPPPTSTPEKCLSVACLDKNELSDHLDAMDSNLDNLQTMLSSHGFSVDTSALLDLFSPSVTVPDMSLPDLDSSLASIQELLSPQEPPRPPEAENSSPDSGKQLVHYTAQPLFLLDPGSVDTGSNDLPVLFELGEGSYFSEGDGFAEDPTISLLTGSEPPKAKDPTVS
Chain of ETV6 (P41212 whole entry): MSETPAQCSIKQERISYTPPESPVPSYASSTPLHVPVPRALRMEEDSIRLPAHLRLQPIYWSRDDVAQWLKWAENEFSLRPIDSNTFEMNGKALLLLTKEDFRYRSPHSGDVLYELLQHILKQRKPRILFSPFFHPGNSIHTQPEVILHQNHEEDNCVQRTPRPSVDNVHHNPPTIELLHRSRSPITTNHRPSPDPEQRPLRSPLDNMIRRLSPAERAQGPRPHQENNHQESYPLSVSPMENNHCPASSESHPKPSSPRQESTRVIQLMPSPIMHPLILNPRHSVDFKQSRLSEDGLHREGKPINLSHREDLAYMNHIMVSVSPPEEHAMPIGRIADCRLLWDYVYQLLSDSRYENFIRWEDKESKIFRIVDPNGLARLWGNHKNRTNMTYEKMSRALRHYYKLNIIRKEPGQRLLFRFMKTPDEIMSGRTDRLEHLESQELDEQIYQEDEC

On to GAATGT, for which the binding signal with FEV is 1.07 fold enrichment (6-mer frequency, TF over GST control); in the assay with ETV5, 1.07 fold enrichment (6-mer frequency, TF over GST control); in the assay with HSF1, 1.88 fold enrichment (6-mer frequency, TF over GST control); with SPIC it was 1.11 fold enrichment (6-mer frequency, TF over GST control); in the assay with ELF4, 1.07 fold enrichment (6-mer frequency, TF over GST control); in the assay with ELK4, 1.07 fold enrichment (6-mer frequency, TF over GST control). Moreover, the binding signal is 1.03 fold enrichment (6-mer frequency, TF over GST control) with ETV2; 1.2 fold enrichment (6-mer frequency, TF over GST control) with ELF3; 1.02 fold enrichment (6-mer frequency, TF over GST control) with CRX; 1.03 fold enrichment (6-mer frequency, TF over GST control) with ETV1; 1.04 fold enrichment (6-mer frequency, TF over GST control) with ERF; 1.1 fold enrichment (6-mer frequency, TF over GST control) with ETV3L. In addition, the binding signal is 1.06 fold enrichment (6-mer frequency, TF over GST control) in the assay with ETS2; 1.16 fold enrichment (6-mer frequency, TF over GST control) with SPDEF; 1.13 fold enrichment (6-mer frequency, TF over GST control) with ETV7; 1.08 fold enrichment (6-mer frequency, TF over GST control) with ELF5; 1.12 fold enrichment (6-mer frequency, TF over GST control) with ETV3; 1.03 fold enrichment (6-mer frequency, TF over GST control) with ETV6.
